Data published in PubChem BioAssay (Tox21).
Values without a mark were called inactive. Records with an inconclusive call do not appear. Activity calls are given as the source filed them. Unless noted, the call rests on the fitted dose curve; in most records, active means well fitted cell-killing curve with a large enough effect in the repeat runs; inconclusive means weak or mixed curves, or effect the other way; inactive means flat fitted curve, though single readings scatter.

target: Estrogen receptor beta (Homo sapiens) (UniProt Q92731); assay: qHTS assay to identify small molecule antagonists of the estrogen receptor beta (ER-beta) signaling pathway (AID 1259378; active means well fitted inhibition curve with a large enough effect in the signal ratio in the repeat runs, not every such curve was filed as active; the % refers to the signal ratio); conditions: ER-beta-UAS-bla HEK293T, beta-lactamase FRET ratio, 16 h; series mostly up to 92.4 µM; activity, negative = inhibition: at the top concentration
Method in brief: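 ER-beta-UAS-bla HEK293T cells in 2% charcoal-stripped FBS medium treated with compound plus 1nM final 17-beta-estradiol for 16 hr at 37C. Beta-lactamase reporter read by FRET substrate fluorescence after 2 hours at room temperature.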
On the % scale 0 is the no-effect control and ±100 the full control effect.

Chain of Estrogen receptor beta (Homo sapiens) (Q92731 whole entry, looked up): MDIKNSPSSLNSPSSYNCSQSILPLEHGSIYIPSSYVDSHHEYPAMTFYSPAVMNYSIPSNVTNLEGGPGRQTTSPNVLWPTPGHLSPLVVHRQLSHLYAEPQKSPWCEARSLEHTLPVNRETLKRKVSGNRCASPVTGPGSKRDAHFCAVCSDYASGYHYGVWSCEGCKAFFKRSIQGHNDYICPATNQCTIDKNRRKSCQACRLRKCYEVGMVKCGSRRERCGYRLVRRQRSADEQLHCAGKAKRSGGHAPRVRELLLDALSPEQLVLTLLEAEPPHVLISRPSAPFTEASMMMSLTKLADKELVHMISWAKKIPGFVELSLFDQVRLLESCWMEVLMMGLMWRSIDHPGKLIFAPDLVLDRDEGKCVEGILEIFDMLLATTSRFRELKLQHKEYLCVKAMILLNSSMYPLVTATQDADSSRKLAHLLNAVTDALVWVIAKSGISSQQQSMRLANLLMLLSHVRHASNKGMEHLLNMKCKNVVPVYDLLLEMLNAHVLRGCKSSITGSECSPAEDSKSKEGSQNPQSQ

SMILES	activity, negative = inhibition
CN1CCC(O)(c2ccc(F)cc2)C(C(=O)c2ccc(F)cc2)C1 (configuration not stated)	3.17% [at 42.5 µM]
CC(=O)[C@H]1CC[C@H]2[C@@H]3CC[C@H]4C[C@H](O)CC[C@]4(C)[C@H]3C(=O)C[C@]12C	-11.1% [at 42.5 µM]
O=NN1CCN(N=O)CC1	-21.7%
Nc1ccccc1Cl	0.554%
CC1CCCCC1NC(=O)Nc1ccccc1 (configuration not stated)	-8.6%
CCOP(=O)(OCC)OP(=O)(OCC)OCC	-4.56%
CC(C)(C)OC(=O)c1ncn2c1[C@@H]1CCCN1C(=O)c1c(Br)cccc1-2	-7.96% [at 42.5 µM]
Clc1cccc(N2CCNCC2)c1	8.81% [at 42.5 µM]
CCCCOC(=O)c1ccccc1N	-17.8%
CNC(=O)Oc1ccccc1C1OCCO1	14.8%
CCOC(=O)NC(=S)Nc1ccccc1NC(=S)NC(=O)OCC	2.35%
O=C(Cc1ccccc1)OCc1ccccc1	-0.23%
CCCSC(=O)Cl	-1.79%
OC(Cn1cncn1)(c1ccc(F)cc1)c1ccccc1F (configuration not stated)	-0.56%

test system: not listed separately; assay: qHTS assay to identify small molecule agonists of the androgen receptor (AR) signaling pathway in the presence of an antagonist - cell viability counter screen (AID 1259379); conditions: MDA-kb2 viability, CellTiter-Fluor, 16 h; series mostly up to 92.4 µM; activity change, negative = cytotoxicity: at the top concentration;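 further: MDA-kb2 human breast cancer cells carrying an MMTV luciferase reporter; nearly all actives have a fitted effect of over 25% in size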
Method in brief: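 A CellTiter-Fluor read-out measured viability of MDA-kb2 reporter cells (MMTV promoter with AR and GR response elements). Treatment: nilutamide 3.0uM final with compounds at 15 concentrations, 16 hr, 37C, 0% CO2.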

SMILES	activity change, negative = cytotoxicity
CCC(C)n1c(=O)[nH]c(C)c(Br)c1=O (configuration not stated)	1.07%
CN1CCC(O)(c2ccc(F)cc2)C(C(=O)c2ccc(F)cc2)C1 (configuration not stated)	-10.6% [at 42.5 µM]
CC(=O)[C@H]1CC[C@H]2[C@@H]3CC[C@H]4C[C@H](O)CC[C@]4(C)[C@H]3C(=O)C[C@]12C	3.58% [at 42.5 µM]
O=C(O)c1cccc(Cl)c1	1.59%
O=NN1CCN(N=O)CC1	-0.545%
Nc1ccccc1Cl	1.11%
CC1CCCCC1NC(=O)Nc1ccccc1 (configuration not stated)	0.538%
CC(C)NCC(O)c1ccc(N)c(C#N)c1 (configuration not stated)	-3.41% [at 42.5 µM]
CCOP(=O)(OCC)OP(=O)(OCC)OCC	-0.977%
COC(=O)c1c(C(F)F)nc(C(F)(F)F)c(C2=NCCS2)c1CC(C)C	1.23%
C[N+](C)=CCl	3.82%
CC(=O)Nc1cc([As](=O)(O)O)ccc1O	5.96% [at 42.5 µM]
CCOP(=S)(OCC)SCSP(=S)(OCC)OCC	-0.404%
C[C@]12CC[C@H]3[C@@H](CCC4=CC(=O)CC[C@@]43C)[C@@H]1CC[C@@H]2C(=O)O	5.04% [at 42.5 µM]
CCC(=O)c1ccccc1	-0.161%
C[C@@H]1CN(C2CCC(C#N)(c3ccc(F)cc3)CC2)CC[C@]1(C(=O)O)c1ccccc1 (some centres not stated)	-0.834% [at 42.5 µM]
N#CCCC#N	2.77%
CSc1ccc(C(=O)C(C)(C)N2CCOCC2)cc1	2.77%
c1ccc(N2CCNCC2)cc1	-2.61% [at 42.5 µM]

SMILES	activity change, negative = cytotoxicity
CC(N)=S	0.178%
Clc1cccc(N2CCNCC2)c1	1.12% [at 42.5 µM]
CCCCOC(=O)c1ccccc1N	0.972%
COc1cc(C[C@@H](C)N)c(OC)cc1C	-12.5%
CNC(=O)Oc1ccccc1C1OCCO1	-5.71%
CCOC(=O)NC(=S)Nc1ccccc1NC(=S)NC(=O)OCC	5.72%
ClCC(Cl)(Cl)Cl	0.324%
O=C(Cc1ccccc1)OCc1ccccc1	-2.8%
CCCSC(=O)Cl	0.377%
Cc1cc(C)c(C(=O)P(=O)(C(=O)c2c(C)cc(C)cc2C)c2ccccc2)c(C)c1	0.0298%
C#C[C@]1(O)C=C[C@H]2[C@@H]3CCC4=CC(=O)CC[C@@H]4[C@H]3CC[C@@]21CC	0.37% [at 42.5 µM]
CCCCC(=O)Cl	-1.51%
O=c1oc2ccccc2c(O)c1C1CCCc2ccccc21 (configuration not stated)	-1.51%
CCCCc1c(C)nc(NCC)[nH]c1=O	3.2%
OC(Cn1cncn1)(c1ccc(F)cc1)c1ccccc1F (configuration not stated)	1.45%
CC(CC(C#N)(c1ccccc1)c1ccccc1)N(C)C (configuration not stated)	-12.4%
CNCC(=O)c1ccc(O)c(O)c1	5.09% [at 42.5 µM]
CCN(Cc1ccc(Cl)nc1)/C(=C/[N+](=O)[O-])NC	3.11% [at 42.5 µM]

test system: not listed separately; assay: qHTS assay to identify small molecule agonists of the estrogen receptor beta (ER-beta) signaling pathway - cell viability counter screen (AID 1259380); conditions: ER-beta-bla HEK293T viability, CellTiter-Glo luminescence, 16 h; series mostly up to 92.4 µM; activity change, negative = cytotoxicity: at the top concentration; further: nearly all actives have a fitted effect of over 30% in size; further: potency means the concentration at half of the fitted maximal effect
Method in brief: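 Cells used were ER-beta-UAS-bla HEK293T in medium with 2% charcoal-stripped FBS. They were treated for 16 hr at 37C. Viability came from CellTiter-Glo luminescence.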

SMILES	activity change, negative = cytotoxicity	Potency
CCC(C)n1c(=O)[nH]c(C)c(Br)c1=O (configuration not stated)	-7.53%	–
O=C(O)c1cccc(Cl)c1	-11.2%	–
O=NN1CCN(N=O)CC1	0.354%	–
Nc1ccccc1Cl	0.0417%	–
CC(C)NCC(O)c1ccc(N)c(C#N)c1 (configuration not stated)	1.42% [at 42.5 µM]	–
CCOP(=O)(OCC)OP(=O)(OCC)OCC	-1.09%	–
COC(=O)c1c(C(F)F)nc(C(F)(F)F)c(C2=NCCS2)c1CC(C)C	-1.03%	–
C[N+](C)=CCl	1.12%	–
CC(=O)Nc1cc([As](=O)(O)O)ccc1O	-6.89% [at 42.5 µM]	–
C[C@]12CC[C@H]3[C@@H](CCC4=CC(=O)CC[C@@]43C)[C@@H]1CC[C@@H]2C(=O)O	-1.43% [at 42.5 µM]	–
CCC(=O)c1ccccc1	3.11%	–
C[C@@H]1CN(C2CCC(C#N)(c3ccc(F)cc3)CC2)CC[C@]1(C(=O)O)c1ccccc1 (some centres not stated)	5.02% [at 42.5 µM]	–
c1ccc(N2CCNCC2)cc1	4.16% [at 42.5 µM]	–
CC(N)=S	3.21%	–
COc1cc(C[C@@H](C)N)c(OC)cc1C	-10.6%	–
CNC(=O)Oc1ccccc1C1OCCO1	1.99%	–
ClCC(Cl)(Cl)Cl	10.3%	–
CCCSC(=O)Cl	-2.48%	–
Cc1cc(C)c(C(=O)P(=O)(C(=O)c2c(C)cc(C)cc2C)c2ccccc2)c(C)c1	-6.11%	–
CCCCC(=O)Cl	6.3%	–
CCCCc1c(C)nc(NCC)[nH]c1=O	-0.987%	–
CC(CC(C#N)(c1ccccc1)c1ccccc1)N(C)C (configuration not stated)	–	60.8 µM (active)
CNCC(=O)c1ccc(O)c(O)c1	1.12% [at 42.5 µM]	–

target: Androgen receptor (Homo sapiens) (UniProt P10275); assay: qHTS assay to identify small molecule agonists of the androgen receptor (AR) signaling pathway in the presence of an antagonist (AID 1259381; calls by dose curve; further: nearly all actives have a fitted effect of over 15% in size; further: potency means the concentration at half of the fitted maximal effect); conditions: MDA-kb2 MMTV-luciferase, AR agonist + nilutamide, 16 h; series mostly up to 92.4 µM; activation: at the top concentration
Method in brief: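 Using human MDA-kb2 cells with an MMTV promoter–luciferase construct (AR and GR response elements), agonist activity is scored under 3.0uM nilutamide (final) co-treatment; 16hr incubation, 37C, luminescence readout via ONE-Glo.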

Chain of Androgen receptor (Homo sapiens) (P10275 whole entry, looked up): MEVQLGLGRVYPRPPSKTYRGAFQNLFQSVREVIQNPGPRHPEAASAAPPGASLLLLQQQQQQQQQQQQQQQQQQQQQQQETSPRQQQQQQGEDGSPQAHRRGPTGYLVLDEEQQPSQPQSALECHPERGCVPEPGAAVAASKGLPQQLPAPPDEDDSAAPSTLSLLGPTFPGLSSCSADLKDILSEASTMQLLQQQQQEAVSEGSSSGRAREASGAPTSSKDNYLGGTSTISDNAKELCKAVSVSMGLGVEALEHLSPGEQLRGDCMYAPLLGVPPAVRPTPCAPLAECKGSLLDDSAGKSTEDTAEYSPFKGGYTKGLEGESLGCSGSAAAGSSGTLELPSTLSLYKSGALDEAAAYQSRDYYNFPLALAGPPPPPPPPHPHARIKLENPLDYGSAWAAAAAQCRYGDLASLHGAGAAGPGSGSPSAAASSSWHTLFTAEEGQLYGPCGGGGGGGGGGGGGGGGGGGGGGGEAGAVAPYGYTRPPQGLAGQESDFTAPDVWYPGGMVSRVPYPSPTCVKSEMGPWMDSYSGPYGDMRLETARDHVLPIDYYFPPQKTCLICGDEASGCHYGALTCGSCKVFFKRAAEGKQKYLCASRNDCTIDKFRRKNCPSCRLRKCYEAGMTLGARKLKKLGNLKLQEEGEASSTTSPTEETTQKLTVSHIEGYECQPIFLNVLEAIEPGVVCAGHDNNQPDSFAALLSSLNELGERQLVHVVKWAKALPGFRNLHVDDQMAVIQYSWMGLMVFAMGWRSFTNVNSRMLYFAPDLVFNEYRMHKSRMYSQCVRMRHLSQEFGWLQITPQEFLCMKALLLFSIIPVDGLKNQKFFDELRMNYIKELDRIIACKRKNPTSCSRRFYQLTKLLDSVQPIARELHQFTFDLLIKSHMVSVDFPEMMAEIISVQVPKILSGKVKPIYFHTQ

SMILES	activation	Potency
Nc1ccccc1Cl	-0.341%	–
CCOP(=O)(OCC)OP(=O)(OCC)OCC	0.112%	–
COC(=O)c1c(C(F)F)nc(C(F)(F)F)c(C2=NCCS2)c1CC(C)C	0.0431%	–
C[C@]12CC[C@H]3[C@@H](CCC4=CC(=O)CC[C@@]43C)[C@@H]1CC[C@@H]2C(=O)O	1.29% [at 42.5 µM]	–
CCC(=O)c1ccccc1	-0.0199%	–
c1ccc(N2CCNCC2)cc1	-0.712% [at 42.5 µM]	–
CNC(=O)Oc1ccccc1C1OCCO1	0.407%	–
C#C[C@]1(O)C=C[C@H]2[C@@H]3CCC4=CC(=O)CC[C@@H]4[C@H]3CC[C@@]21CC	–	0.133 µM (active)
